# PubChem BioAssay (NCATS)
# “And” between values parts separate entries of the source, which are not always exact repeats. Identical values can stand only once. Records with an inconclusive call do not appear. Entries that show only a call come without a potency. Unmarked numbers belong to inactive results. The source made the active and inactive calls. Calls follow the shape of the dose curve; as a rule, active = well fitted curve in the direction sought with a large enough effect; inconclusive = small, poorly fitted or top-dose-only effect, or another doubt; inactive = no such curve, though single readings can be large; an effect the other way counts as inactive or inconclusive.
# What was measured:
# [1] = Viability qHTS for spleen associated tyrosine kinase inhibitor (SYKi) naive MV4-11 cells (AID 1963823); details: MV4-11 AML viability, CellTiter-Glo luminescence, 72 h; series mostly up to 45 µM; also: nearly all actives have a fitted effect of over 40% in size; also: potency is read from the fitted curve at half-maximal effect
# In short: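 SYKi-naive MV4-11 AML cells, 500 per well, were exposed to library compounds for 72 hr at 37 C, 5% CO2. Viability was then read by CellTiter-Glo luminescence after 10 min at room temperature.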
# [2] = Cellular viability qHTS for adrenocortical cancer (ACC) cell line NCI-H295R (AID 1963990); details: CellTiter-Glo ATP luminescence, 48 h; series mostly up to 46.1 µM; also: nearly all actives have a fitted effect of over 60% in size; also: potency is read from the fitted curve at half-maximal effect
# In short: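 Compound titrations (up to 46 uM final) are applied to NCI-H295R cultures for 48 h at 37C. Viable cell number is estimated by CellTiter-Glo signal, normalised to DMSO and doxorubicin controls.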
# [3] = Cellular viability qHTS for adrenocortical cancer (ACC) cell line SW-13 (AID 1963989); details: SW-13 ACC cells viability, CellTiter-Glo, 48 h; activity (max response): hits give low values;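 also: cells grown in serum-free medium with ITS supplement; nearly all actives have a fitted effect of over 65% in size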
# In short: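 48 h treatment, SW-13 in ITS/DMEM serum-free; doses up to 46 uM; readout CellTiter-Glo luminescence; curve fit four-parameter logistic.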
# [4] = Viability qHTS for spleen associated tyrosine kinase inhibitor (SYKi) drug resistant MV4-11 cells (AID 1963824); details: SYKi-resistant MV4-11 viability, CellTiter-Glo, 72 h; series mostly up to 45 µM; also: nearly all actives have a fitted effect of over 35% in size; also: potency is read from the fitted curve at half-maximal effect
# In short: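 SYK-inhibitor-resistant MV4-11 AML cells were seeded at 500 per well onto compound and cultured 72 hours (37 °C, 5% CO2). CellTiter-Glo was then added, and after 10 min at room temperature, luminescence gave viability.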
smiles,measurement,setting,value
CSc1ccc(/C=C2/C(C)=C(CC(=O)O)c3cc(F)ccc32)cc1,Potency,[1],inactive
same,Potency,[2],25.9 µM (active)
CN(C)CCCN1c2ccccc2Sc2ccc(Cl)cc21,Potency,[1],10.6 µM (active)
same,Potency,[2],18.4 µM (active)
N#Cc1ccc(C2CCCc3cncn32)cc1 (centres undefined),Potency,[1],inactive
same,Potency,[2],inactive
O=C(O)c1ccc(-n2nc(-c3ccccc3O)nc2-c2ccccc2O)cc1,Potency,[1],16.8 µM (active)
same,Potency,[2],31.6 µM (active)
C[C@@H](O)[C@H]1C(=O)N2C(C(=O)O)=C(S[C@@H]3CN[C@H](CNS(N)(=O)=O)C3)[C@H](C)[C@H]12,Potency,[1],inactive
same,Potency,[2],inactive
COC(=O)[C@@H]1CC2=CC(=O)CC[C@]2(C)[C@@]23O[C@@H]2C[C@@]2(C)[C@@H](CC[C@@]24CCC(=O)O4)[C@H]13,Potency,[1],inactive
same,activity (max response),[3],-0.519% and -3.74%
same,Potency,[2],inactive
C[C@]12C=C[C@@]3(CCC4[C@](C)(CO)CCC[C@@]4(C)C3CC1)C2 (some centres undefined),Potency,[4],9.2 µM (active)
OC[C@@]1(O)CO[C@@H](OC[C@H]2O[C@@H](Oc3ccccc3)[C@H](O)[C@@H](O)[C@@H]2O)[C@@H]1O,Potency,[4],inactive
O=C(/C=C/c1cccnc1)c1ccncc1,Potency,[4],6.51 µM (active)
CCCCCCCCCCCCOCCOCCOCCOCCOCCOCCOCCOCCOCCO,Potency,[4],5.96 µM (active)
C=C1C(O)C(O)C2(CC3C(C)=CCC4C(C)(CO)CCCC34C)OC2C1O (centres undefined),Potency,[4],inactive
C[C@@H]1C[C@H](O[C@@H]2O[C@H](CO[C@@H]3OC[C@](O)(CO)[C@H]3O)[C@@H](O)[C@H](O)[C@H]2O)CC(C)(C)[C@H]1/C=C/[C@@H](C)O,Potency,[4],inactive
